A selection: hits, their analogues and other compounds. The true share with any hit is near 4.2%.
SW480 rereplic: inducers of DNA re-replication in SW480 colon cancer cells; SW480 DNA re-replication, Hoechst DNA content imaging, 48 h; Potency, µM (series often up to 46.1 µM), for the others: at the highest dose re-replication activation, actives largely listed as activators; hit rate 1.8% among 340,000; note: % of control where 0% means no effect; nearly all actives have a fitted effect of over 55% in size
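Per well, 250 cells were exposed to pinned compound for 48 hr. Nuclear DNA was visualised with Hoechst (40 min, 37 C) and total object intensity recorded by fluorescence scanning.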
MCF10A rereplic: induces DNA re-replication in MCF 10a normal breast cells; MCF 10A DNA re-replication, Hoechst nuclear intensity, 48 h; Potency, µM (top dose mostly 46.1 µM), inactives show at the highest dose activity, positive = re-replication, hits mostly activators; hit rate 2.9% among 350,000; note: % of control where 0% means no effect; nearly all actives have a fitted effect of over 50% in size
A-T KAP1 phos: potential ataxia-telangiectasia treatment | F2112 A-T fibroblasts, KAP-1 phosphorylation AlphaLISA; neocarzinostatin DNA damage 30 min before lysis | Potency, µM (titrated, usually from 57.5 µM), without a hit: at the highest dose activation, usual class: activators | hit rate 0.19% among 320,000 | AID 485349; note: % of control where 0% means no effect; nearly all actives have a fitted effect of over 45% in size
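hTERT-immortalized A-T patient fibroblasts (F2112), 500 cells/well in OPTI-MEM, 1% FBS, got compounds for 60 min, then NCS for 30 min at 37C. Lysates were then assayed for phospho-KAP-1 by AlphaLISA (anti-pKAP1 donor, anti-KAP1 acceptor beads), 6 hr at 25C.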
Mito fusion act: mitochondrial division inhibition or fusion activation; S. cerevisiae fusion-defective mutant growth rescue, CellTiterGlo 48 h; Potency, µM (series often up to 46.1 µM), for the others: at the highest dose growth rescue (activation), usual class: activators; hit rate 0.23% among 320,000; AID 485298; note: % of control where 0% means no effect; nearly all actives have a fitted effect of over 45% in size
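Yeast fusion mutant, YPEG (non-fermentable carbon), compound, 48 h at 37C non-permissive; CellTiterGlo added, 10 min RT, luminescence read. Rescued growth = division inhibition.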
a7 integrin act: integrin-mediated muscular dystrophy alleviation activation | alpha7betagal myoblasts, beta-gal FDG fluorescence, 48 h | Potency, µM (top dose mostly 38.3 µM), without a hit: at the highest dose activation, usual class: activators | hit rate 0.064% among 350,000 | AID 624291;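 note: 100% = response of the positive control SU9516; nearly all actives have a fitted effect of over 60% in size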
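alpha7betagal+/- myoblasts (passage 13, 250/well) treated 48 h at 37C with compounds at 1:260 dilution of DMSO stock. Lysed, then beta-galactosidase activity read as FDG fluorescence (ex 480/em 540) after 30 min, with pre-read for autofluorescence.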
An asterisk follows results filed as active; ? = inconclusive; · = no result shown; [ ] = dose if it differs, or a comment. Calls come from the whole dose curve; as a rule, active = well fitted activation curve with a large enough effect; inconclusive = small, poorly fitted or top-dose-only effect; inactive = no such curve, though single readings can be large or run the other way. Potency is the fitted concentration of half-maximal effect.

SMILES	SW480 rereplic	MCF10A rereplic	A-T KAP1 phos	Mito fusion act	a7 integrin act
O=C(NNC(=O)c1cc(-c2ccncc2)nc2ccccc12)c1ccccc1O	-31%	?	-6%	-6%	-46%
O=C(NCC1CC1(Cl)Cl)Nc1ccc(Cl)c(Cl)c1 (stereo not drawn)	?	18µM*	4%	-23%	-1%
Cc1ccc(S(=O)(=O)N(C)C)cc1NC(=O)CSc1nc2ncc(Cl)cc2[nH]1	-4%	8%	-4%	-2%	2%
CCN(CC)S(=O)(=O)c1cccc(NC(=O)Nc2cccc(C(F)(F)F)c2)c1	?	23µM*	8%	-3%	5%[7.66 µM]
C/C=C/c1ccc(OCC(O)CN(C)Cc2ccc(SC)cc2)c(OC)c1 (stereo not drawn)	16%	18%	-2%	-44%	-67%
CCC(=O)NC(NC(=S)Nc1cccc2cccnc12)C(Cl)(Cl)Cl (stereo not drawn)	4%	-1%	-11%	1%	3%
CCC1=Nc2cc(C(=O)NCc3ccco3)ccc2Sc2ccc(Cl)cc21	7.9µM*	3.7µM*	-10%	?	-27%
COc1ccc(NC(=O)CSc2nc3ccccc3nc2N2CCCCC2)cc1	6%	?	4%	-11%	-11%
CCOC(=O)N1CCN(c2ncnc3c2[nH]c2ccc(OC)cc23)CC1	0%	6%	-3%	-2%	-33%
COc1ccc2c(c1)c1c(c(=O)n(-c3ccc(C)cc3)c(=O)n1CC(=O)NCC1CCCO1)n2C (stereo not drawn)	·	·	·	·	2%
CCCCOc1ccc(/C=C/C(=O)Nc2ccc([N+](=O)[O-])cc2C)cc1	0%	-2%	-1%	-5%	8%
c1ccc(-n2ncc3c(NCc4ccco4)ncnc32)cc1	21µM*	13µM*	9%	2%	8%
CSc1nc2ccc(Nc3nc(N4CCOCC4)nc(N4CCOCC4)n3)cc2s1	16µM*	?	7%	13%	17%[7.66 µM]
CC1=CC(=O)N(c2cccc3c(N4C(=O)C=C(C)C4=O)cccc23)C1=O	13µM*	?	·	·	16%
COc1ccc(OC)c(S(=O)(=O)ON2C(=O)c3ccccc3C2=O)c1	?	6.5µM*	0%	0%	-54%
CCN(CC)CCNC(=O)C12CC3CC(CC(C3)C1)C2	-9%	2%	11%	-2%	-8%
COc1ccc(S(=O)(=O)Oc2ccc3ccccc3c2)cc1	?	?	22%	19%	-2%
CCCCNC(=O)c1cc2c(=O)n3cccc(C)c3nc2n(Cc2ccncc2)c1=N	-1%	18%	-3%	14%	-6%
C=CCn1c(=NC(=O)c2cc(-c3cccs3)nc3ccccc23)sc2cc(S(N)(=O)=O)ccc21	21µM*	?	25%	-2%	-15%
CC(=O)C1=C(C)NC(SCC(=O)c2ccc(Cl)c(Cl)c2)=C(C#N)C1c1ccco1 (stereo not drawn)	12µM*	2%	7%	?	-34%
Cc1nc(C)c(-c2csc(Nc3ccccn3)n2)s1	-18%	-9%	20%	-5%	-11%
COP(=O)(OC)c1nc(-c2ccccc2)oc1NCc1ccccc1	-5%	-2%	2%	2%	-10%
COc1ccc(-c2cn[nH]c2-c2ccc(OCc3ccc([N+](=O)[O-])cc3)cc2O)cc1	?	5.8µM*	7%	15%	?
C[C@@]12C(=O)Nc3ccc(Br)cc3C(=O)N1[C@H]1c3cc(Br)ccc3OC[C@@H]1[C@@H]2c1ccccc1	?	-88%	9%	13%	-17%
CC(C)(C)NC(=O)NC(=O)CSc1ncccn1	-7%	0%	9%	-2%	-4%
SMILES	SW480 rereplic	MCF10A rereplic	A-T KAP1 phos	Mito fusion act	a7 integrin act
CCOC(=O)c1cc(-c2ccccc2)nc2nc(N(CC)CC)sc12	?	5.2µM*	?	6%	0%
COc1ccc(N2C(=O)CC(Sc3ncn[nH]3)C2=O)c(OC)c1 (stereo not drawn)	7.3µM*	2.3µM*	-12%	0%	-47%
COc1cc(OC)c(OC)cc1/C=N/Nc1nc2ccccc2[nH]1	-7%	?	5%	-2%	20%
O=C1C(Nc2ccc(O)cc2)=C/C(=N/S(=O)(=O)c2cccs2)c2ccccc21	5.2µM*	?	-10%	-26%	-66%
N#CCCN(C(=O)COC(=O)C1CCN(S(=O)(=O)c2ccc3c(c2)OCCO3)CC1)c1ccccc1	-3%	3%	11%	0%	13%
O=C(Cn1cnc2c(OCc3ccccc3)ncnc21)NCc1ccccc1	15µM*	?	11%	·	-25%
COc1ccc(NC(=O)C(=O)c2cn(CC(=O)N3CCCC3)c3ccccc23)cc1	0.46µM*	?	-4%	3%	-12%
CC[C@]1(O)C[C@H]2CN(CCc3c([nH]c4ccccc34)[C@@](C(=O)OC)(c3cc4c(cc3OC)N(C=O)[C@H]3[C@@](O)(C(=O)OC)[C@H](OC(C)=O)[C@]5(CC)C=CCN6CC[C@]43[C@@H]65)C2)C1	0.3µM*	?	·	·	·
COCCNC(=S)NCCCNc1nc2cc3c(cc2cc1C#N)OCO3	-1%	-6%	?	-1%	-10%
N#CSCC(=O)c1cccc2ccccc12	?	18µM*	0%	11%	-16%
O=C(NCCC1=CCCCC1)c1ccc(Br)o1	-9%	0%	5%	9%	7%
C[C@@H]1CN([C@@H](C)CO)C(=O)CCCn2nncc2CO[C@@H]1CN(C)S(=O)(=O)c1cccs1	·	·	·	·	-5%
Oc1nc(Nc2ccc(F)cc2)sc1/C=C1\C=Nc2ccccc21	?	21µM*	-2%	6%	-1%
O=C(CCCCCn1c(=S)[nH]c2ccc(N3CCOCC3)cc2c1=O)NCc1ccccc1Cl	?	18µM*	2%	1%	7%
CC(OC(=O)/C(C#N)=C/c1ccc(N(C)C)cc1)C(=O)N(C)Cc1ccccc1 (stereo not drawn)	?	16µM*	7%	2%	-34%
CSC1=NC2(C[C@H]2c2ccccc2)C(=O)N1C (stereo partly drawn)	-6%[9.22 µM]	-12%	·	·	20%
C[C@H](CO)N1C[C@H](C)[C@H](CN(C)Cc2ccc(Oc3ccccc3)cc2)Oc2cc(Br)ccc2S1(=O)=O	·	·	·	·	-55%
O=C(COC(=O)C1COc2ccccc2O1)Nc1cccc(S(=O)(=O)N2CCCCC2)c1 (stereo not drawn)	-1%	-5%	-7%	-3%	20%
C=C(C)COc1ccc(-c2ncnc(C(F)(F)F)c2-c2ccc(OC)cc2)c(O)c1	?	?	-5%	4%	21%
O=C(Cc1ccccc1Cl)Nc1cccc(S(=O)(=O)N2CCCCCC2)c1	-10%	?	16%	22%	-24%
CCN(CC(=O)Nc1ccc(OC)cc1)CC(=O)Nc1ccc(Br)cc1F	-26%	-26%	2%	11%	-16%
CCOC(=O)C1(C)NC(c2cccs2)C2C(=O)N(c3ccc(OC)cc3)C(=O)C21 (stereo not drawn)	?	18µM*	3%	-2%	11%
COC(=O)Nc1cc(C(=O)c2ccc(Cl)cc2Cl)c[nH]1	-12%	-1%	-5%	7%	33%
Cc1ccc2oc(-c3cccc(NC(=O)Cc4cccs4)c3)nc2c1	2%	15µM*	-4%	-1%	55%
CCCN(CC(=O)Nc1ccccc1OC)C(=O)c1ccc2[nH]c3c(c2c1)CC(C)CC3 (stereo not drawn)	11%	?	7%	25%	-28%
CCOC(=O)C1=C(C)NC(=S)NC1c1ccc(-c2ccc(Cl)cc2)o1 (stereo not drawn)	19%	?	3%	?	-21%
Cc1cc[n+]2cc(-c3cccc([N+](=O)[O-])c3)c(-c3cccc([N+](=O)[O-])c3)cc2c1	2.6µM*	-2%	-2%	0%	23%

Bioassay records deposited in PubChem BioAssay by National Center for Advancing Translational Sciences (NCATS).
